Assay outcomes (PubChem BioAssay)
PfG6PD inh: PfG6PD (Plasmodium falciparum) enzyme inhibition; inhibition, % at 20 µM; AID 504690; hit rate 0.78% among 350,000; PfGluPho enzyme, NADPH resazurin-diaphorase fluorescence;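 active means inhibition reaching at least a set limit at 20 µM in the primary screen, cut at about 59% in these data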;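 further: 0% = DMSO wells with substrate and 100% = DMSO wells lacking glucose-6-phosphate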
ALR inh: inhibitors of human sulfhydryl oxidase ALR. hit rate 3.8% among 290,000. purified ALR, DTT oxidation, H2O2 HRP-luminol luminescence. P55789. inhibition, % (concentration not given with the values). AID 485317;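 active means mean replicate inhibition above about 79%, with every replicate also reaching it, limit read from the data; inconclusive means only one of the two criteria met; inactive means mean below limit and not every replicate reaching it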
Target sequence (P55789 whole entry, looked up): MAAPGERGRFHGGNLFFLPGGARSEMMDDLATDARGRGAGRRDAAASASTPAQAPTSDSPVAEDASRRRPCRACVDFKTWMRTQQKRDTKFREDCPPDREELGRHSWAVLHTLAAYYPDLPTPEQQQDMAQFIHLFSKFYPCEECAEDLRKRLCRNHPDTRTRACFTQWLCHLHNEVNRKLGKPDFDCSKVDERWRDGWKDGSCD
Cardio protect: modulators protecting cardiomyocytes from myocardial damage | H9c2 cardiomyocytes, H2O2 injury protection, ATPLite, 2 h | protection from H2O2 cell death, % at 20 µM | hit rate 0.63% among 360,000;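 active means compounds giving at least 50% protection of heart cells from peroxide-induced death in the single-dose screen, raw or plate-pattern-corrected value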;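 further: 0% = DMSO wells with peroxide and 100% = DMSO wells without peroxide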
PfM18AAP inh-1: blocks P. falciparum M18 aspartyl aminopeptidase. hit rate 1.2% among 290,000. recombinant PfM18AAP, H-Glu-NHMec fluorogenic cleavage. inhibition, % at 7.35 µM. AID 1822;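 active means inhibition above the campaign mean inhibition over all tested compounds plus 3 SD, cut at about 28% in these data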;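 further: 0% = plate median of test compound wells and 100% = 2 mM ZnCl2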
PHOSPHO1 inh: inhibitors of human PHOSPHO1 phosphatase; Q8TCT1; recombinant PHOSPHO1, absorbance phosphatase assay; inhibition, % at 13.3 µM; hit rate 1.1% among 290,000; AID 1565; in the data active means inhibition above about 60%
Target sequence (Q8TCT1 whole entry, looked up): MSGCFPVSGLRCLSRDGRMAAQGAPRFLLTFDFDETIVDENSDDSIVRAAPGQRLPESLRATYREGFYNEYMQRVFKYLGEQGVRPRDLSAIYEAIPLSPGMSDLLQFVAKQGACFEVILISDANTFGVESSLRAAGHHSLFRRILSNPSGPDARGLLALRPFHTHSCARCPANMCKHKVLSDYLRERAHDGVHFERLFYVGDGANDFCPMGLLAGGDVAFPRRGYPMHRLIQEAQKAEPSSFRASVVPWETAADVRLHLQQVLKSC
PfM18AAP inh-2: PfM18AAP inhibition, confirmation | shares compounds with PfM18AAP inh-1 | recombinant PfM18AAP, H-Glu-NHMec fluorogenic cleavage | inhibition, % at 7.35 µM | hit rate 28% among 2,400;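 active means mean inhibition over replicate wells above the hit cutoff set for the earlier primary screen, cut at about 29% in these data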;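 further: 0% = median of test compound wells and 100% = 2 mM ZnCl2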
CTSL1 confirm: Cathepsin L (human) inhibition, confirmation; inhibition, % at 5.96 µM; shares compounds with PfM18AAP inh-1; purified cathepsin L1, Z-Leu-Arg-MCA fluorescence; 2,400 tested, under 10 active;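 active means average inhibition across replicates above the hit cutoff set in the earlier primary screen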;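 further: 0% = median of test compound wells and 100% = Z-Phe-Ala-diazomethylketone 1 µM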
Numbers without * were called inactive; ? = inconclusive; . = not tested or not shown. Most compounds without a hit are left out; they make up all but 5.6% or so of the library.

SMILES	PfG6PD inh	ALR inh	Cardio protect	PfM18AAP inh-1	PHOSPHO1 inh	PfM18AAP inh-2	CTSL1 confirm
Cc1ccc(C(C)C)c(OCC(=O)NNCC(=O)Nc2cccc(F)c2)c1	27	-1	-7	.	.	.	.
NNC(=S)Nc1cc(S(=O)(=O)N2CCOCC2)ccc1N1CCOCC1	11	11	9	40*	-14	14	-8
O=C(CCC(=O)Nc1ccc(F)cc1)N/N=C/c1cc([N+](=O)[O-])ccc1O	-8	-1	49	-7	58	.	.
CCn1c(SCC(=O)NC(C)C)nnc1-c1cccs1	-8	-3	12	-8	19	.	.
CC1(C)CC(=O)c2cc3c(N)c(C(=O)NCc4ccccc4)sc3nc2C1	8	-8	3	1	6	.	.
Cc1c(C(=O)c2no[n+]([O-])c2C(=O)c2cnn(C)c2C)cnn1C	-2	59	-33	59*	5	77*	5
S=c1[nH]nc(Cn2nnc3ccccc32)n1-c1ccccc1	9	54	-3	42*	-94	0	0
O=C(NCc1cccs1)C(=O)NCC(c1ccco1)N1CCN(c2ccccc2)CC1 (stereo not given)	13	98*	1	-4	-23	.	.
CC1Cc2cc(/C(O)=C3/C(=O)C(=O)N(CCN4CCOCC4)C3c3ccc([N+](=O)[O-])cc3)ccc2O1 (stereo not given)	9	38	0	33*	38	-22	-10
O=[N+]([O-])c1ccc(-c2ccc(/C=N/n3cnnc3)o2)c(Br)c1	5	38	3	51*	34	-10	4
Nc1c(Cl)cc(-c2[nH]c3cc(C(=O)NCCO)ccc3c(=O)c2O)cc1Cl	-7	-3	30	40*	-19	-4	1
COc1ccccc1C(=O)NCC(=O)OC(C)C(=O)N1CCOCC1 (stereo not given)	9	15	0	.	.	.	.
COc1cc(/C=N/NC(=O)Cc2csc(N3CCOCC3)n2)cc(OC)c1O	13	99*	-11	32*	8	-37	0
COc1cc(/C=C/C(=O)OCC(=O)N(C)C2CCS(=O)(=O)C2)ccc1OC(F)F (stereo not given)	3	-6	2	10	13	.	.
Cc1ccc(NC(=O)c2ccoc2C)cc1C	6	0	-4	6	-6	.	.
C=CCSc1nc2sc3c(c2c(=O)[nH]1)CC(C)(C)OC3	10	.	4	.	.	.	.
NC(=S)NNC(=S)Nc1ccccc1	-11	97*	-5	42*	6	2	-2
O=C(Nn1cnnc1)c1ccc([N+](=O)[O-])cc1Cl	3	7	1	.	.	.	.
O=C(Cc1ccc(F)cc1)Nc1ccccc1N1CCCC1	-9	89*	-3	33*	14	-30	-5
COc1ccc(-c2nnc(SCC(=O)c3cc(C)n(Cc4cccs4)c3C)o2)cc1	-18	51	-12	-12	7	.	.
Cc1c(C=O)c(=O)n(-c2ccccc2)n1C	-14	-18	6	1	-10	.	.
O=C(Nc1ccccc1C(F)(F)F)c1ncn[nH]1	-19	-10	7	59*	-1	57*	1
CC(=O)c1cccc(NC(=O)NCCc2c[nH]c3ccccc23)c1	1	-14	4	0	47	.	.
NS(=O)(=O)c1ccc(NC(=S)N2CCC(Cc3ccccc3)CC2)cc1	43	1	-14	37*	11	-19	-4
Cc1nnc(NC(=O)CSc2ncc(-c3ccccc3)[nH]2)s1	-7	62	6	-12	10	.	.
SMILES	PfG6PD inh	ALR inh	Cardio protect	PfM18AAP inh-1	PHOSPHO1 inh	PfM18AAP inh-2	CTSL1 confirm
COc1ccc(C(C)C)cc1S(=O)(=O)Nc1ccncc1	5	-1	1	37*	16	-58	-2
Cc1ccc(/C=N/Nc2nc(Cl)c(Cl)cc2Cl)s1	8	-1	-4	46*	7	-42	-1
CCOC(=O)CSc1nnc(-c2cc(OC)c(OC)c(OC)c2)o1	-9	0	0	-3	33	.	.
COc1ccc2[nH]c3c(c2c1)CCN1C(=O)C(CC(=O)NCCN2CCOCC2)C[C@H](C(=O)N2CCOCC2)[C@@]31C (stereo not given in full)	-7	.	15	.	.	.	.
CCOc1ccc(NC(=O)CN(C)C(=O)c2cccnc2Sc2ccccc2Cl)cc1OCC	6	-35	5	.	.	.	.
COc1cc(N/N=C/c2ccccc2O)ncn1	-2	21	38	41*	-12	-18	4
O=C(c1cnn(C(=O)c2ccccc2F)c1)c1ccccc1O	-3	18	5	.	.	.	.
COc1ccc(C(=O)NCc2cc(C)nc3ccccc23)cc1	0	-10	-9	-1	44	.	.
CCc1cc(C(=O)NNC(=S)NC2CCCCC2)cs1	0	16	-10	2	-102	.	.
CC/C(=N\Nc1ccnc2cc(Cl)ccc12)c1ccc(O)cc1	15	96*	-11	34*	10	-27	2
CC(Sc1n[nH]c(-c2ccccc2)n1)C(=O)c1c(N)n(C)c(=O)n(C)c1=O (stereo not given)	-2	-3	6	.	.	.	.
CC(=O)Nc1ccccc1NC(=O)C/C(C)=N/NC(=O)c1ccccn1	7	0	-2	41*	10	-39	-5
C=CCNC(=O)C(=O)NCC1CCCN1S(=O)(=O)c1cccs1 (stereo not given)	-9	-12	9	.	.	.	.
CCN1C(=O)[C@H]2[C@@H](c3ccc(-c4ccccc4)cc3)N[C@@](CC(C)C)(C(=O)OC)[C@H]2C1=O	17	0	6	.	.	.	.
O=c1c2ccccc2n2c(=S)[nH]nc2n1-c1ccccc1	48	48	1	45*	43	19	-5
Cc1ccc([N+](=O)[O-])cc1S(=O)(=O)Nc1ccc(OCC(=O)N2CCOCC2)cc1	2	-3	1	-4	3	.	.
CCc1nnc(NC(=O)CSc2nnc(COc3cccc(C)c3)o2)s1	-24	15	0	47*	88*	-40	-5
O=C(CCNC(=O)c1ccccc1)OCC(=O)c1ccccc1	-1	-3	-1	-5	32	.	.
CCc1nc2c(OCc3ccc(C#N)cc3)cccn2c1N(C)C(=O)C(C)C	.	.	8	.	.	.	.
O=C(NC(=S)NCc1ccccc1)c1ccccc1F	-14	-12	-5	14	22	.	.
CCOC(=O)Cc1csc(NC(=O)CSc2nnc(-c3ccc(C)cc3)o2)n1	-15	-14	-11	32*	-8	-55	-3
Cc1cccnc1NC(=S)NCCc1ccccc1	37	.	-11	42*	-64	1	1
O=C(COC(=O)c1ccc(CO)cc1)Nc1ccc2ccccc2c1	3	-7	0	.	.	.	.
C/C(=N/NS(=O)(=O)c1cccc([N+](=O)[O-])c1)c1ccncc1	23	-7	-3	44*	-7	4	-4
CCC1(C(=O)NC(=Nc2ccccc2)Nc2ccccc2)CCOC1=O (stereo not given)	-17	.	3	.	.	.	.
Cc1cccc(CSCC(=O)N2CCN(S(=O)(=O)c3ccccc3C#N)CC2)c1	2	.	18	.	.	.	.
Cc1c(C#N)c(O)n(CCO)c(=O)c1N=Nc1ccc(S(N)(=O)=O)cc1	17	-8	27	35*	11	-37	13
